# Values joined by “and” are separate entries in the source; they are usually repeats but may differ in a detail not shown here. Equal values may be shown once. Results filed as inconclusive are left out. Entries that show only a call come without a potency. Where a structure was tested more than once in an assay, its records may differ in their call. Active and inactive are the calls of the source. Calls come from the whole dose curve; as a rule, active = well fitted cell-killing curve with a large enough effect in the repeat runs; inconclusive = weak or mixed curves, or effect the other way; inactive = flat fitted curve, though single readings scatter.
# Assay: qHTS assay to identify small molecule that activate the aryl hydrocarbon receptor (AhR) signaling pathway - cell viability counter screen (AID 743086); note: nearly all actives have a fitted effect of over 45% in size;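 for viability change, negative = cytotoxic: HepG2 liver cells carrying the AhR DRE luciferase reporter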
# Details: HepG2-AhR-luc viability, CellTiter-Fluor, 24 h; series mostly up to 70.3 µM; viability change, negative = cytotoxic: at the top concentration
# From the text: U.S. Tox21 Program National Center for Advancing Translational Sciences [NCATS] NIH Chemical Genomics Center [NCGC] U.S. Environmental Protection Agency [EPA] National Institutes of Environmental Health Sciences [NIEHS] National Toxicology Program [NTP] U.S. Food and Drug Administration [FDA] Tox21 Assay overview: The Aryl hydrocarbon Receptor (AhR), a member of the family of basic helix-loop-helix transcription factors, is crucial to adaptive responses to environmental changes. AhR mediates cellular responses to environmental pollutants such as aromatic hydrocarbons through induction of phase I and II enzymes but also interacts with other nuclear receptor signaling pathways A cell based HepG2-AhR-luc assay (HG2L7.5c1 cell line, developed by Dr. Michael S. Denison, University of California at Davis) was used to assess the activation of AhR. HepG2 (human hepatocellular carcinoma) cells were stably transfected with an Ah receptor-responsive firefly luciferase reporter gene plasmid containing 20 dioxin responsive elements and luciferase reporter gene. Increased luciferase activity can be used to identify the compounds that induce AhR activation. The cytotoxicity of the compounds screened against the HepG2-AhR-luc cell line was tested in parallel by measuring the cell viability using CellTiter-Fluor assay in the same wells.
# Tox21 Assay Protocol Summary: 4000 cells in 5 uL/well were dispensed into white wall/solid bottom 1536-well plates using a Multidrop Combi (Thermo Fisher Scientific Inc., Waltham, MA) dispenser. After the assay plates were incubated at 37C for 5 h, 23 nL of compound or DMSO vehicle was transferred to the assay plates by a pintool station (Kalypsys, San Diego, CA). The plates were incubated at 37C for 24 hr. For cell viability measurement, 1 ul/well of CellTiter-Fluor reagent (Promega, Madison, WI) was added into the assay plates using a Flying Reagent Dispenser (FRD) (Aurora Discovery, CA),and then the assay plates were incubated at 37C for 30 min. The fluorescence intensity in the plates was measured using a ViewLux plate reader (PerkinElmer, Shelton, CT), followed by the addition of 4 uL of ONE-Glo Luciferase Assay reagent (Promega) using an FRD (Aurora Discovery). After the assay plates were incubated at room temperature for 30 min, luminescence intensity was measured using a ViewLux plate reader (Perkin Elmer).
# Potency is the fitted concentration of half-maximal effect.
SMILES,Potency,"viability change, negative = cytotoxic"
CCCC[N+]1(C)CCCC1,inactive,–
CCn1cc[n+](C)c1C,inactive,–
C1CCC(NC2CCCCC2)CC1,inactive,–
COc1ccc(N)cc1,inactive,–
Nc1ccc(Cl)cc1,inactive,–
CCC[N+]1(C)CCCC1,inactive,–
O=S(=O)(O)O,inactive,–
Cc1cc(Cl)ccc1OCC(=O)O,inactive,–
C=CCOC(Cn1ccnc1)c1ccc(Cl)cc1Cl (stereo not given),–,-2.21% (inactive)
O=C(O)C(Cl)(Cl)Cl,inactive,–
Oc1cccc2cccnc12,inactive and 18.8 µM (active) and 2.05 µM (active),–
Oc1ccccc1-c1ccccc1,inactive,–
O=C(O)c1nc(Cl)ccc1Cl,inactive,–
CCCCCCCCCCCCCCCCn1cc[n+](C)c1,62.4 µM (active) and inactive and 30.7 µM (active),–
O=C(O)C(Cl)Cl,inactive,–
CCCCn1cc[n+](C)c1C,inactive,–
CCCCCCCCn1cc[n+](C)c1,inactive,–
CCCC[n+]1ccccc1C,inactive,–
CCCC[n+]1cccc(C)c1,inactive,–
C[C@]12CCC(=O)C=C1CC[C@@H]1[C@@H]2CC[C@]2(C)C(=O)CC[C@@H]12,inactive,–

SMILES,Potency,"viability change, negative = cytotoxic"
O=C(O)CC(O)(CC(=O)O)C(=O)O,inactive,–
Nc1ccccc1,inactive,–
CCCC[n+]1ccc(C)cc1,inactive,–
CCC(=O)C(CC(C)N(C)C)(c1ccccc1)c1ccccc1 (stereo not given),–,-20.4% (inactive)
CCCCCCCCCCCCCC[P+](CCCCCC)(CCCCCC)CCCCCC,61.4 µM (active) and 54.9 µM (active) and inactive,–
O=c1[nH]c(=O)n(Cl)c(=O)n1Cl,inactive,–
CCCn1cc[n+](C)c1,inactive,–
CCCCCCn1cc[n+](C)c1,inactive,–
CC(=O)[O][Hg][c]1ccccc1,9.44 µM (active) and 4.29 µM (active) and 4.86 µM (active),–
CCCC[N+]1(C)CCCCC1,inactive,–
CC(Cl)(Cl)C(=O)O,inactive,–
O=c1nc(O)n(Cl)c(=O)n1Cl,inactive,–
OCCOc1ccccc1,inactive,–
COCC(=O)N(c1c(C)cccc1C)C(C)C(=O)OC (stereo not given),inactive,–
CC(=O)O,inactive,–
CC[N+]1(C)CCCC1,inactive,–
CC[n+]1ccccc1,inactive,–
N#CS,inactive,–
COP(=O)(OC)OC=C(Cl)Cl,inactive,–
O=[N+]([O-])c1ccccc1O,inactive,–

# Reference: PubChem BioAssay (Tox21)
